Assay outcomes (PubChem BioAssay)
A selection: hits, their analogues and other compounds. The true share with any hit is near 1.7%.
LYP inh 2: PTPN22 phosphatase inhibitors, primary screen, biochemical, DiFMUP fluorescence, 2 µM. 96,000 compounds, 0.21% hits. recombinant LYP catalytic domain. Tyrosine-protein phosphatase non-receptor type 22 (Homo sapiens), Q9Y2R2. inhibition, % at 2 µM;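 active = inhibition at 2 µM at or above a set limit, the screen mean plus 3 SD, cut at about 24% in these data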;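 note: 0% = DMSO with enzyme and 100% = enzyme fully blocked by orthovanadate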
Target sequence (Q9Y2R2 whole entry, looked up, the tested form may be a part): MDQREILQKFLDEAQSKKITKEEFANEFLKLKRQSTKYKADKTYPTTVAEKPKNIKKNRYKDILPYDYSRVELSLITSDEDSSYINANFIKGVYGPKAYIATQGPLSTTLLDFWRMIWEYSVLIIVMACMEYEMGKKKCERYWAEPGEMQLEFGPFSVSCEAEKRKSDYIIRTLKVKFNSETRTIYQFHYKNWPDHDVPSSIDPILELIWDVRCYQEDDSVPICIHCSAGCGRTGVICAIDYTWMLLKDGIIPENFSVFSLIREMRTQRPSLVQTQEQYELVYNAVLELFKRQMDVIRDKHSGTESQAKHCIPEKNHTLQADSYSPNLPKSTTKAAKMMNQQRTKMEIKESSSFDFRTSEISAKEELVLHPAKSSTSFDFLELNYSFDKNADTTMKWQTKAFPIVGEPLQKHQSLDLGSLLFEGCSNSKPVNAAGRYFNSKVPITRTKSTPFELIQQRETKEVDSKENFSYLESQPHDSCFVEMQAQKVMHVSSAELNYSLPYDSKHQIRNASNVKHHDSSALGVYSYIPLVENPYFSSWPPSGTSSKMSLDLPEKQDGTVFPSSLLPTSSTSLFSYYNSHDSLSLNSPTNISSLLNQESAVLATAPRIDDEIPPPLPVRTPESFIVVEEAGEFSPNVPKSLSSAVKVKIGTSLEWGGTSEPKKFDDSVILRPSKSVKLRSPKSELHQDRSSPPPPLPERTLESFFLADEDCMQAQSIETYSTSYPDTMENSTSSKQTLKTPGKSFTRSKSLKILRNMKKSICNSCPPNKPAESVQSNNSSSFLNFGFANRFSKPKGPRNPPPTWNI
LYP act: LYP phosphatase activators, primary screen, biochemical, DiFMUP fluorescence, 2 µM; Tyrosine-protein phosphatase non-receptor type 22 (Homo sapiens), Q9Y2R2; recombinant LYP; 0 = plate median, 100 = signal doubled; activation, % at 2 µM; 96,000 compounds, 0.11% hits;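 active = activation at 2 µM above a set limit, the mean plus 5 SD, cut at about 37% in these data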
sEH inhibitor: soluble epoxide hydrolase inhibitors, primary screen, biochemical, human sEH; Bifunctional epoxide hydrolase 2 (Homo sapiens), P34913; recombinant human sEH enzymatic activity assay; inhibition, % at 2 µM; 91,000 compounds, 0.34% hits; in the data active = inhibition above about 80%
sEH act: soluble epoxide hydrolase activators, primary screen, biochemical, human sEH; Bifunctional epoxide hydrolase 2 (Homo sapiens), P34913; purified human sEH enzymatic activity, activator screen; activation, % at 2 µM; 91,000 compounds, 0.04% hits; in the data active = activation above about 37%
Measles CPE: compounds protecting cells from measles virus cytopathic effect, primary screen, measles RdRp inhibitor project, single point, MLSMR library, absorbance; Measles virus-infected cells, CPE protection; protection (pct of control), % at 4 µM; 140,000 compounds, 1.5% hits; AID 841, 2007; in the data active = protection mostly above about 24%, no sharp cut-off; inactive = mostly below about 26%
Starred values were filed as active, the others as inactive; . = not tested or not shown; + = active, no number.

SMILES | LYP inh 2 | LYP act | sEH inhibitor | sEH act | Measles CPE
COc1ccc(C(=O)NCc2ccc3c(c2)OCO3)cc1S(=O)(=O)N(C)Cc1ccccc1 | . | . | . | . | 2.8
CCc1cccc(NC(=O)NC2CCCCC2)c1 | 10.1 | -9.7 | 94.2* | -94.0 | 1.2
N#Cc1nc(-c2ccc(OCc3ccc(Cl)cc3)cc2)oc1NCCCn1ccnc1 | 25.5* | -26.9 | -2.1 | 2.3 | 6.0
CN(C)CC(C)(C)CNS(=O)(=O)c1cccc2nsnc12 | . | . | . | . | 1.1
Cc1cc(NC(=O)CN2C(=O)S/C(=C\c3ccccc3)C2=O)no1 | . | . | . | . | 30.7*
CC(=O)Nc1ccc(S(=O)(=O)N/N=C/c2ccc(C)s2)cc1 | . | . | . | . | 6.1
O=C(CSc1nc2ccccc2c(=O)n1Cc1ccco1)N1CCCCCC1 | -8.2 | 5.9 | 3.5 | -3.1 | 45.2*
c1ccc(-c2nc(N3CCN(c4ccccc4)CC3)nc(-n3ccnc3)n2)cc1 | 7.0 | -5.8 | 6.5 | -5.1 | 38.5*
COc1ccc(CNC(=O)CCCc2ccccc2)cc1 | . | . | . | . | 31.2*
Cc1ccc(C)c(NC(=S)NCCN2CCOCC2)c1 | 0.2 | -2.2 | -2.4 | -0.6 | .
C/C(=N\NC(=O)C1CC1(C)c1ccccc1)c1ccco1 (stereo unspecified) | . | . | . | . | 70.8*
O=C(NNS(=O)(=O)c1ccc2ccccc2c1)NC1CCCCC1 | . | . | . | . | 51.9*
CC(=O)Nc1cccc(-c2csc(Nc3ccc(C)cn3)n2)c1 | . | . | . | . | 53.2*
CN1CC(c2ccc(C#N)cc2)C2(COc3ccccc3C2=O)C12C(=O)Nc1ccccc12 (stereo unspecified) | 7.1 | -4.6 | 61.2 | -60.0 | 8.0
CN(CCOC(=O)c1ccc2c(c1)OCCO2)C(C)(C)C | -1.6 | 1.2 | 3.5 | -3.5 | 87.7*
CCNc1oc(COc2cccc(C)c2)nc1C#N | -1.6 | 2.2 | 0.8 | 1.8 | 37.9*
CCN(CC)S(=O)(=O)c1ccc(S(=O)(=O)N(CC(=O)Nc2ccccc2)Cc2ccco2)cc1 | 0.2 | 0.8 | 8.7 | -8.2 | 8.6
CNC(=O)NC(=O)CSc1nnc(C(F)(F)F)n1C | 2.5 | -2.0 | -6.7 | 4.8 | 2.5
C[C@]12C=CC(=O)C=C1CCC1C3CC[C@](O)(C(=O)CO)[C@@]3(C)CC3OC312 (stereo partly specified) | . | . | . | . | 41.8*
COn1c(SCc2ccc(C)cc2C)nc2ccccc2c1=O | -11.2 | 14.2 | -0.5 | 3.4 | 4.9
COc1ccc(CCn2c(=O)[nH]c3cc(C(=O)NCCN4CCOCC4)ccc3c2=O)cc1OC | 12.5 | -10.4 | 2.1 | -0.2 | 7.5
Cc1ccc(NC(=O)NC2CCCCC2)cc1Cl | -1.8 | 1.6 | 95.1* | -95.2 | 12.7
Cc1ccc(S(=O)(=O)NCCOc2nc(N3CCOCC3)nc(N3CCOCC3)n2)cc1 | 3.2 | -5.8 | 2.3 | -0.4 | 62.7*
CCOC(=O)COc1ccc(S(=O)(=O)N2CCN(c3ccccc3)CC2)cc1 | . | . | . | . | 5.2
CCOc1ccccc1Nc1nnc(C)c(=O)[nH]1 | -2.8 | 3.1 | -8.1 | 8.4 | 60.2*
SMILES | LYP inh 2 | LYP act | sEH inhibitor | sEH act | Measles CPE
O=C(NCCCN1CCCC1=O)c1ccccc1NS(=O)(=O)c1ccc(Br)cc1 | 8.8 | -12.3 | 63.4 | -64.4 | 18.6
CCc1ccc(N/C(SC)=C(/C#N)C(N)=O)cc1 | 0.6 | -3.0 | . | . | 39.6*
O=C(Cc1ccc(Br)cc1)OCC(=O)N1CCc2ccccc2C1 | . | . | . | . | 14.6
CC(C)(C)n1nc2c(c1NC(=O)c1ccc(S(=O)(=O)N3CCCCC3)cc1)CS(=O)C2 (stereo unspecified) | 0.0 | -1.9 | -9.6 | 9.1 | 43.8*
Cc1cc(Nc2ccccc2)n(-c2cccc(Cl)c2)n1 | 2.1 | -2.5 | 5.3 | -2.3 | 13.8
Cc1cccc(NC(=S)NCCN2CCOCC2)c1C | . | . | . | . | 38.9*
Cc1ccccc1SCC(=O)OCC(=O)Nc1sccc1C(N)=O | . | . | . | . | 45.8*
N#CC1=C(S)N(c2ccccc2)C(c2ccc(-c3ccccc3Cl)o2)NC1=O (stereo unspecified) | . | . | . | . | 13.2
COC(=O)N/N=C/c1ccc(-c2cc(Cl)ccc2Cl)o1 | . | . | . | . | 2.5
Cc1ccc(SCC(=O)c2c(C)[nH]c3ccccc23)cc1 | . | . | . | . | 40.6*
S=c1[nH]nc(-c2ccncc2)n1/N=C/c1cccc2ccccc12 | . | . | . | . | 29.3*
COCCCNCCCCSc1ccc(Cl)cc1 | . | . | . | . | 1.8
COc1ccccc1Oc1c(C)oc2c(CN(C)C)c(O)ccc2c1=O | . | . | . | . | 14.8
CCOC(=O)c1ccc(CNC(=O)CSc2nnnn2-c2ccc(Cl)cc2)o1 | 7.0 | -8.0 | -6.5 | 6.2 | 42.6*
Cc1cc(C)cc(C(=O)NCC(=O)OCC(=O)c2cc(C)n(CC(F)(F)F)c2C)c1 | . | . | . | . | 17.4
O=C1CN=CN=CN1c1ccc(Cl)cc1Cl | . | . | . | . | 45.2*
COC(=O)c1oc2ccc(Br)cc2c1-n1cccc1 | -11.8 | 11.0 | 2.6 | -2.6 | 2.4
COc1cc([N+](=O)[O-])c2ncsc2c1 | . | . | . | . | 16.9*
COc1ccc(-c2n[nH]c(=S)n2-c2ccc3c(c2)OCCO3)cc1 | . | . | . | . | 14.8
Cc1cc(NC(=O)CCN2C(=O)c3ccccc3C2=O)no1 | -1.9 | -0.5 | . | . | 1.8
COC(=O)c1c(N2C(=O)[C@H]3[C@@H](C2=O)[C@]2(C(=O)Nc4c(C)cccc42)N2CCC[C@@H]32)sc(C)c1C | . | . | . | . | 11.6
CCC(C)C(NC(=O)C1CCC(C)CC1)C(=O)NC(CCSC)C(=O)OC (stereo unspecified) | -3.3 | 4.8 | 8.4 | -10.5 | 23.1*
COc1ccc(C(C)(C)C)cc1NC(=O)C1C2C=CC(C2)C1C(=O)O (stereo unspecified) | -2.1 | -0.1 | -2.1 | 2.5 | 33.8*
Cc1ccccc1/C=C/c1nc2ccccc2c(=O)n1CCc1ccccc1 | . | . | . | . | 1.2
CC(C)CC(c1nnnn1Cc1ccccc1)N1CCC(C(N)=O)CC1 (stereo unspecified) | -4.0 | 3.9 | -6.3 | 6.0 | 33.8
SMILES | LYP inh 2 | LYP act | sEH inhibitor | sEH act | Measles CPE
O=C(CCn1c(=O)oc2ccccc21)Nc1nc2ccccc2s1 | -11.0 | 10.3 | 8.8 | -11.2 | 40.2*
NC(=S)N/N=C/c1ccccc1OCCSc1ccc(Cl)cc1 | . | . | . | . | 11.3
Cc1csc(NC(=O)c2cc3c(C)nn(Cc4ccccc4Cl)c3s2)n1 | . | . | . | . | 3.1
CNC(=O)COC(=O)c1cc(NC(=O)c2ccco2)c(OC)c(OC)c1 | -5.3 | 8.3 | -15.7 | 17.8 | 29.2
C(=C/c1ccnc2nc(SC/C=C/c3ccccc3)nn12)/c1ccccc1 | 33.4* | -30.7 | -1.6 | 3.6 | 22.0
C[n+]1cccc(CNC(=O)/C=N/O)c1 | -5.2 | 2.8 | 4.6 | -6.0 | +
CC(=O)NCC(=O)OCC(=O)c1ccc(C)c(C)c1 | -9.1 | 7.2 | 6.0 | -6.4 | 12.3
O=C(Nc1ccc(C(O)(C(F)(F)F)C(F)(F)F)cc1)c1ccc(Cl)c([N+](=O)[O-])c1 | . | . | . | . | 1.2
CCOC(=O)c1[nH]c2ccccc2c1NC(=O)c1ccc(S(=O)(=O)N2CCCC2)cc1 | . | . | . | . | 21.1*
Cc1ccc(S(=O)(=O)CCC(=O)OCC(=O)c2ccc(C)c(C)c2)cc1 | . | . | . | . | 29.9*
